Reference: PubChem BioAssay (EPA / NIEHS)
Results filed as inconclusive are left out. The source made the active and inactive calls. Rule for the calls, unless noted: active = hit-call score of the fitted dose curve at least 0.9, where 1 is the maximum; inactive = score below 0.9.

Key:
[1] = read-out: Monocyte Chemoattractant Protein-1 (MCP1), CCL2 (gene 6347); experiment: BSK_LPS_MCP1: BioMAP Diversity Plus: LPS Assay for Monocyte Chemoattractant Protein-1 (MCP1) Biomarker Activity (AID 2283081); conditions: primary human HUVEC with PBMC; actives raise or lower the signal
Procedure, shortened: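 Secreted MCP-1 read by ELISA at 24 h post-dosing in an LPS-activated co-culture of endothelial cells with peripheral blood mononuclear cells. Fits run in both directions, DMSO as baseline; parallel SRB staining tracks overt cytotoxicity.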

[2] = BSK_LPS_PGE2: BioMAP Diversity Plus: LPS Assay for Prostaglandin E2 (PGE2) Biomarker Activity (AID 2283082); conditions: primary human HUVEC with PBMC; actives raise or lower the signal;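 for AC50: secreted prostaglandin E2 measured by ELISA in LPS-stimulated co-culture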
Procedure, shortened: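 LPS-activated HUVEC/PBMC co-culture; cmpd dosed, 24 h; PGE2 by ELISA; bidirectional fit vs DMSO; SRB (0.1%, TCA-fixed, 560 nm) in parallel plates for overt cytotox.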

[3] = read-out: Macrophage colony-stimulating factor (MCSF), CSF1 (gene 1435); experiment: BSK_LPS_MCSF: BioMAP Diversity Plus: LPS Assay for Macrophage colony-stimulating factor (MCSF) Biomarker Activity (AID 2283083); conditions: primary human HUVEC with PBMC; actives raise or lower the signal
Procedure, shortened: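 Bidirectional fitting against DMSO was applied to M-CSF levels read by ELISA at 24 h post-dose. The system pairs human umbilical vein endothelium with peripheral blood mononuclear cells; parallel SRB staining tracked cytotoxicity.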

[4] = read-out: Tissue Factor, F3 (gene 2152); experiment: BSK_LPS_TissueFactor: BioMAP Diversity Plus: LPS Assay for Tissue Factor Biomarker Activity (AID 2283084); conditions: primary human HUVEC with PBMC; actives raise or lower the signal
Procedure, shortened: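 Compound was added to an endothelial cell/PBMC co-culture, and after 24 h tissue factor (CD142) was read by ELISA. Gain or loss of signal was fitted against a DMSO baseline, and parallel SRB staining (560 nm) tracked overt cytotoxicity.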

[5] = read-out: Tumor necrosis factor (Homo sapiens) (UniProt P01375); experiment: BSK_LPS_TNFa: BioMAP Diversity Plus: LPS Assay for Tumour Necrosis Factor alpha (TNFa) Biomarker Activity (AID 2283085); conditions: primary human HUVEC with PBMC; actives raise or lower the signal
Procedure, shortened: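 Read-out is ELISA of TNFa in primary human endothelial cell–PBMC co-cultures at 24 h after compound. Activity in either direction was fitted against DMSO.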

[6] = read-out: Vascular cell adhesion molecule 1 (VCAM1), VCAM1 (gene 7412); experiment: BSK_LPS_VCAM1: BioMAP Diversity Plus: LPS Assay for Vascular cell adhesion molecule 1 (VCAM1) Biomarker Activity (AID 2283086); conditions: primary human HUVEC with PBMC; actives raise or lower the signal
Procedure, shortened: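 HUVEC + PBMC co-culture, LPS system; compound 24 h; VCAM-1 by ELISA; bidirectional fit vs DMSO control; parallel SRB (0.1%, TCA-fixed, 560 nm) for cytotoxicity.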

CD38, CD38 (gene 952) = experiment: BSK_SAg_CD38: BioMAP Diversity Plus: SAg Assay for CD38 Biomarker Activity (AID 2283087); conditions: primary human HUVEC with PBMC; actives raise or lower the signal
Procedure, shortened: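 Human HUVEC plus PBMC co-culture stimulated with superantigen; CD38 measured by ELISA 24 h after chemical dosing. Fluorescence read-out, bidirectional fit against DMSO; cytotoxicity tracked in parallel by SRB and Alamar Blue.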

CD40, CD40 (gene 958) = experiment: BSK_SAg_CD40: BioMAP Diversity Plus: SAg Assay for CD40 Biomarker Activity (AID 2283088); conditions: primary human HUVEC with PBMC; actives raise or lower the signal
Procedure, shortened: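 CD40 is measured by fluorescence ELISA in an endothelial/PBMC primary human co-culture at 24 h post-dose. Fitting is bidirectional, DMSO baseline. Parallel SRB staining (560 nm) flags cytotoxicity.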

[7] = read-out: Monocyte Chemoattractant Protein-1 (MCP1), CCL2 (gene 6347); experiment: BSK_SAg_MCP1: BioMAP Diversity Plus: SAg Assay for Monocyte Chemoattractant Protein-1 (MCP1) Biomarker Activity (AID 2283090); conditions: primary human HUVEC with PBMC; actives raise or lower the signal
Procedure, shortened: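 MCP-1 levels in the endothelial–PBMC SAg co-culture were quantified by ELISA at 24 h post-dosing; both increases and decreases versus DMSO scored. Cytotoxicity monitored by SRB total protein in parallel cultures.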

[8] = read-out: E-selectin (Homo sapiens) (UniProt P16581); experiment: BSK_SAg_Eselectin: BioMAP Diversity Plus: SAg Assay for Eselectin Biomarker Activity (AID 2283091); conditions: primary human HUVEC with PBMC; actives raise or lower the signal
Procedure, shortened: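 Cell-surface E-selectin is read by ELISA at 24 h in the SAg co-culture of HUVEC and PBMC. Curves are fitted in both directions relative to DMSO. Parallel SRB total-protein staining tracks overt toxicity.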

[9] = read-out: Monokine induced gamma interferon (MIG), CXCL9 (gene 4283); experiment: BSK_SAg_MIG: BioMAP Diversity Plus: SAg Assay for Monokine induced gamma interferon (MIG) Biomarker Activity (AID 2283092); conditions: primary human HUVEC with PBMC; actives raise or lower the signal
Procedure, shortened: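 Endothelial cells and PBMC were co-cultured, exposed to test chemicals, and sampled 24 h later. MIG was measured by ELISA, and responses were fitted in both directions relative to DMSO.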

[10] = BSK_SAg_PBMCCytotoxicity: PBMC Cytotoxicity Assessment in the BioMAP Diversity Plus: SAg Assay (AID 2283093); conditions: primary human HUVEC with PBMC;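 note: PBMC viability measured as Alamar Blue reduction fluorescence at 546/580 nm; fitted both ways against DMSO so a hit may be loss or gain of signal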
Procedure, shortened: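 HUVEC/PBMC co-culture; PBMC exposed to chemical 1 h before SEB and TSST-1 activation (20 ng/mL each), incubated 90 h, then Alamar Blue 6 h, fluorescence 546/580 nm. Bidirectional fit versus DMSO baseline.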

[11] = read-out: Interleukin-8 (IL8), CXCL8 (gene 3576); experiment: BSK_SAg_IL8: BioMAP Diversity Plus: SAg Assay for Interleukin-8 (IL8) Biomarker Activity (AID 2283094); conditions: primary human HUVEC with PBMC; actives raise or lower the signal
Procedure, shortened: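 ELISA read-out of IL-8 in a primary human vascular co-culture (umbilical vein endothelium plus PBMC), taken 24 h after compound addition. Values derive from bidirectional fits against DMSO negative controls.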

[12] = BSK_SAg_Proliferation: Cell Proliferation Assessment in the BioMAP Diversity Plus: SAg Assay (AID 2283095); conditions: primary human HUVEC with PBMC;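 note: relative cell number as total protein by SRB absorbance in sub-confluent culture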
Procedure, shortened: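 Cells (endothelium plus PBMC, human primary) were dosed with chemical, cultured 96 h, fixed in 10% TCA and stained with 0.1% SRB. Absorbance at 560 nm gave relative protein, fitted bidirectionally relative to DMSO.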

[13] = BSK_SAg_SRB: Viability Assessment in the BioMAP Diversity Plus: SAg Assay (AID 2283096); conditions: primary human HUVEC with PBMC;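 note: cells read one day after compound addition; hits may be either gain or loss of signal compared with DMSO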
Procedure, shortened: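 Human umbilical vein endothelial cells co-cultured with PBMC, read 24 h after compound dosing. Total protein measured by sulforhodamine B staining (0.1% SRB after 10% TCA fixation, absorbance 560 nm); bidirectional fit versus DMSO baseline.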

[14] = molecular target: human CYP1A1, CYP1A1 (gene 1543) (UniProt P04798); experiment: NVS_ADME_hCYP1A1: NovaScreen (NVS) CYP450-related Enzyme Activity (ADME) Assay for human CYP1A1 (AID 2283100; active = hit-call score of the fitted dose curve at least 0.9, where 1 is the maximum)
Procedure, shortened: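 Chemicals were first tested in duplicate at 10 uM, and those passing a 30% inhibition threshold were rerun as concentration series topping at 20 uM. Fluorescence read-out of recombinant enzyme turnover after 1 h, relative to acetonitrile.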

[15] = molecular target: human CYP2B6, CYP2B6 (gene 1555) (UniProt P20813); experiment: NVS_ADME_hCYP2B6: NovaScreen (NVS) CYP450-related Enzyme Activity (ADME) Assay for human CYP2B6 (AID 2283101; active = hit-call score of the fitted dose curve at least 0.9, where 1 is the maximum)
Procedure, shortened: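 Cell-free recombinant enzyme assay with a fluorogenic substrate; fluorescence intensity read 1 hour after dosing. Loss of signal relative to acetonitrile negative control indicates inhibition. Primary screen run in duplicate at 10 uM, actives then tested in concentration series.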

[16] = molecular target: human CYP1A2, CYP1A2 (gene 1544) (UniProt P05177); experiment: NVS_ADME_hCYP1A2: NovaScreen (NVS) CYP450-related Enzyme Activity (ADME) Assay for human CYP1A2 (AID 2283102; active = hit-call score of the fitted dose curve at least 0.9, where 1 is the maximum)
Procedure, shortened: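 Enzyme activity of insect-cell-expressed human CYP1A2 measured by fluorescence 0.5 h after compound addition, relative to acetonitrile. Compounds first tested in duplicate at 10 uM, actives followed up in concentration series.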

Measured: AC50

Tumor necrosis factor (Homo sapiens), sequence (P01375 whole entry, looked up): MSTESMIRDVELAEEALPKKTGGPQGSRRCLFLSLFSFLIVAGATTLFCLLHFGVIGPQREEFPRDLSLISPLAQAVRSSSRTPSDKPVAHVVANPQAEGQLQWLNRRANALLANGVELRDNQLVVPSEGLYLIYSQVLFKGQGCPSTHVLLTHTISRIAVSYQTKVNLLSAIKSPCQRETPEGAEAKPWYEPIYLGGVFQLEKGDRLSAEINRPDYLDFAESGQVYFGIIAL
E-selectin (Homo sapiens), sequence (P16581 whole entry, looked up): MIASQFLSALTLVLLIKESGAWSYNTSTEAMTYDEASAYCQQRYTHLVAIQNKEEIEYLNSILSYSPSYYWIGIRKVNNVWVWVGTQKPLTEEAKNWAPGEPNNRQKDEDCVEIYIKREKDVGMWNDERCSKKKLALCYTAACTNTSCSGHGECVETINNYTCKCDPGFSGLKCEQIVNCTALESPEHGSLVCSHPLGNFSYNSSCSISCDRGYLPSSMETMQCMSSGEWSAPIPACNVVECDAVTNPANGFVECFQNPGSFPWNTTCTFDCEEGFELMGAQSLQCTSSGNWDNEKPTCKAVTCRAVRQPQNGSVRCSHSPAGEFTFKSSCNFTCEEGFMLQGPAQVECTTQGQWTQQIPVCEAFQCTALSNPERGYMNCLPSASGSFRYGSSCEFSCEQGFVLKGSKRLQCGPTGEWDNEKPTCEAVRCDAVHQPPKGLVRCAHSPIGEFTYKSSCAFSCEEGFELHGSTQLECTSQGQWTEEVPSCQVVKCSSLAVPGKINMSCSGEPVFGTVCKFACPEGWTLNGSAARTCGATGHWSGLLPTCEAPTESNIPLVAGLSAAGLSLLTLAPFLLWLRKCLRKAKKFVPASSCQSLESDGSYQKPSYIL
human CYP1A1, CYP1A1 (gene 1543), sequence (P04798 whole entry, looked up): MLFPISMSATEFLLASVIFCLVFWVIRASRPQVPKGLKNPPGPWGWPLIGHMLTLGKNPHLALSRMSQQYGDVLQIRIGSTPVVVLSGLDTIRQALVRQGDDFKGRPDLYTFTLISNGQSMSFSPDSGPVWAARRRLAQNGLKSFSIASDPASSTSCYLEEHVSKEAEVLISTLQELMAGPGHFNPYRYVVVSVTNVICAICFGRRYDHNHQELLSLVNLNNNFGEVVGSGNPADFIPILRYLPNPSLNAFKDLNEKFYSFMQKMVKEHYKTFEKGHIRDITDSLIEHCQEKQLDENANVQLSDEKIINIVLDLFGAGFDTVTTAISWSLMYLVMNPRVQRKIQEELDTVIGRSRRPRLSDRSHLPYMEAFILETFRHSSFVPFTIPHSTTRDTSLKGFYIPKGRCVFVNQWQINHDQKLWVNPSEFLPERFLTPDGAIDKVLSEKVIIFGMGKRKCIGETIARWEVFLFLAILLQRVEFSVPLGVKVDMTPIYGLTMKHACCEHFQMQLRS
human CYP2B6, CYP2B6 (gene 1555), sequence (P20813 whole entry, looked up): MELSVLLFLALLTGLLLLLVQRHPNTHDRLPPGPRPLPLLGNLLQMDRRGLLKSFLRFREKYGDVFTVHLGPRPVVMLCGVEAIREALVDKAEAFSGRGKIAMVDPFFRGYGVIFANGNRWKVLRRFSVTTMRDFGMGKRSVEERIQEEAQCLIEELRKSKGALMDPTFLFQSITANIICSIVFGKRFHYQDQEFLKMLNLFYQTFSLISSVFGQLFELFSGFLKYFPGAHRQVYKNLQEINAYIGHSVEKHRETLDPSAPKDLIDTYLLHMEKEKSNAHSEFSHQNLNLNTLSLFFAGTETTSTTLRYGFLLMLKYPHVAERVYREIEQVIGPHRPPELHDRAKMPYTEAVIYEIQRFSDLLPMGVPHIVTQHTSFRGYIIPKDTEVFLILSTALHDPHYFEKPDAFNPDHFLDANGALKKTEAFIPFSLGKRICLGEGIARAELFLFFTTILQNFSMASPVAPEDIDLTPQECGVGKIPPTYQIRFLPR
human CYP1A2, CYP1A2 (gene 1544), sequence (P05177 whole entry, looked up): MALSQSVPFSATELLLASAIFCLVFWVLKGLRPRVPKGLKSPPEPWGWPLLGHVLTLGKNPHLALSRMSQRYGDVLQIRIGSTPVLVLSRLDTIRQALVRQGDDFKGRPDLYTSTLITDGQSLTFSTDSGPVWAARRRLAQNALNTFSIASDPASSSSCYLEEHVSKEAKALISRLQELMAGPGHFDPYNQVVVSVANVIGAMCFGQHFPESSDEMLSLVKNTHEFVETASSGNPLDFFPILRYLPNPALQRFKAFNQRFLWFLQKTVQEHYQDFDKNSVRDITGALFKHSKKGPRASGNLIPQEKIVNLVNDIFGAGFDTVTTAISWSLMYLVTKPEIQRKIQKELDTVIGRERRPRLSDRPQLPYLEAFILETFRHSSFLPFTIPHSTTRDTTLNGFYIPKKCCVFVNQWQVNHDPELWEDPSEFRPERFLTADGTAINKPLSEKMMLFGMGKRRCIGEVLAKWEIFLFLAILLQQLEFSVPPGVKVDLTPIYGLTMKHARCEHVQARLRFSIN

O=P(OCCCl)(OCCCl)OCCCl
not listed: [14] | [15] | [16]
inactive: all other assays above

Cc1ccc(N)c(N)c1
active: [2] 20 µM | [3] 11.5 µM | [6] 9.77 µM | CD40, CD40 (gene 958) 7.11 µM | [8] 4.36 µM
not listed: [9] | [14] | [15] | [16]
inactive: all other assays above

Nc1ccc(N=Nc2ccccc2)cc1
active: [2] 3.55 µM | [5] 6.01 µM | [6] 14.2 µM | [15] 0.261 µM
not listed: [8]
inactive: all other assays above
